Hits are enriched below; roughly 3.4% of the tested compounds scored in any of these assays.
IMPase Li inh = membrane-permeable IMPase blocker, potentiated with lithium; CHO-M1 cells, IP1 TR-FRET (IP-One), carbachol + lithium; Potency, µM (series often up to 59.4 µM), for the others: at the top dose activity, negative = IMPase inhibition, most hits filed as inhibitors; hit rate 0.35% among 210,000;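 further: IP1 builds up when IMPase is blocked and the TR-FRET signal falls; potency means the concentration at half of the fitted maximal effect; plate controls were basal vehicle for no effect and high inhibitor control for full effect; nearly all actives have a fitted effect of over 50% in size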
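CHO-M1, 2000 cells/well, 16–30 h culture; cpd + low Li+, 30 min 37C; lysis with d2-IP1/Eu-anti-IP1 Ab, 10 min RT; TR-FRET 665/620 ratio and 620 channel; AC50 via Hill.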
HTT cytoprotect = protects HTT-Q103 PC12 cells, measured by ATP; PC12 HTT-Q103 induced, cytoprotection, ATP luminescence, 40 h; Potency, µM (doses to about 56.4 µM), for the others: cytoprotection (ATP increase), most hits filed as activators; hit rate 0.14% among 230,000; further: potency means the concentration at half of the fitted maximal effect; % of control where 0% means no effect; nearly all actives have a fitted effect of over 45% in size
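Rat PC12, Q103 Htt exon1-GFP fusion, ecdysone promoter; tebufenozide inducer 100 nM final; compound titration; qHTS, 1500 cells/well; ATPlite luminescent read.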
PNC assembly inh = perinucleolar compartment assembly inhibition; hit rate 3.1% among 140,000; activity change (PNC), negative = inhibition, % at 10 µM; PC3M PTB-GFP, PNC prevalence imaging, 16 h; hits give low values;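 active means readout at or below -70, meaning at least 70% loss of cells showing the perinucleolar compartment, a nuclear body marking cancer cells; inconclusive means readout between -30 and a set limit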;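 further: plate controls were DMSO wells for no effect and camptothecin positive control wells for full effect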
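PC3M cells stably expressing PTB-GFP, 750–1000 cells/well, treated 16 h at 37 °C with compound (23 nl of library stock), in duplicate. After paraformaldehyde fixation and Hoechst stain, imaged at 20x; PNC prevalence scored by image analysis.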
HTT aggregate = inhibitors of mutant huntingtin aggregate formation in PC12 cells; PC12 HttQ103-GFP aggregates, Acumen cytometry, 40 h; Potency, µM (titrated, usually from 46.1 µM), inactives show at the top dose activity change, negative = inhibition, hits mostly inhibitors; hit rate 1.1% among 220,000; AID 1688; further: potency means the concentration at half of the fitted maximal effect; on the % scale 0 is the no-effect control and ±100 the full control effect; nearly all actives have a fitted effect of over 60% in size
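PC12 cells stably carrying ecdysone-inducible HTT exon 1 Q103–GFP were induced with tebufenozide (100 nM final) and treated with library compounds in titration. GFP aggregates in lysates were counted by laser scanning cytometry.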
IMPase inh = IMPase inhibition in cells; AID 901; CHO-M1 cells, IP1 accumulation, HTRF TR-FRET ratio; 120,000 tested, under 10 active; inhibition (IP1 accumulation), % at 46.1 µM; P97697; active means well fitted curve in the direction sought with a large enough effect in the signal ratio, not every such curve was filed as active; inconclusive means small, poorly fitted or top-dose-only effect, or a change in a side signal; inactive means no such curve, though single readings can be large or run the other way; the % refers to the signal ratio;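 further: cells stimulated with carbachol in lithium chloride buffer; plate controls were DMSO basal wells for no effect and reference inhibitor wells for full effect; higher means more IMPase inhibition seen as more IP1 and lower FRET ratio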
Target sequence (P97697 whole entry, looked up): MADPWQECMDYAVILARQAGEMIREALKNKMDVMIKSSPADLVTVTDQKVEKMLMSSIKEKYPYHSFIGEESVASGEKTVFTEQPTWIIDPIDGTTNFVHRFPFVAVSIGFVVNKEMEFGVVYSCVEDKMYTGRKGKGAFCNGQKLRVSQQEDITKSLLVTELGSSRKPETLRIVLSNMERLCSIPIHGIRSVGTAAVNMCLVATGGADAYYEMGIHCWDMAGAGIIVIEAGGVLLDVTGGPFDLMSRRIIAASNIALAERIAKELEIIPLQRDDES
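Measured: the HTRF emission ratio (665/620 nm) plus the 620 nm donor channel, each fitted to the Hill equation to give AC50. Cells were CHO-M1 given compounds up to 46 uM and a 30 min carbachol stimulation at 37C.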
NPSR antag = blocks cAMP signaling of the human neuropeptide S receptor; hit rate 1% among 220,000; Potency, µM (highest dose often 38.3 µM), inactives show at the top dose activity change, negative = inhibition, actives largely listed as inhibitors; CHO-NPSR cells, cAMP TR-FRET, antagonist mode; further: potency means the concentration at half of the fitted maximal effect; on the % scale 0 is the no-effect control and ±100 the full control effect; nearly all actives have a fitted effect of over 50% in size
Target sequence (Q6W5P4 whole entry, looked up): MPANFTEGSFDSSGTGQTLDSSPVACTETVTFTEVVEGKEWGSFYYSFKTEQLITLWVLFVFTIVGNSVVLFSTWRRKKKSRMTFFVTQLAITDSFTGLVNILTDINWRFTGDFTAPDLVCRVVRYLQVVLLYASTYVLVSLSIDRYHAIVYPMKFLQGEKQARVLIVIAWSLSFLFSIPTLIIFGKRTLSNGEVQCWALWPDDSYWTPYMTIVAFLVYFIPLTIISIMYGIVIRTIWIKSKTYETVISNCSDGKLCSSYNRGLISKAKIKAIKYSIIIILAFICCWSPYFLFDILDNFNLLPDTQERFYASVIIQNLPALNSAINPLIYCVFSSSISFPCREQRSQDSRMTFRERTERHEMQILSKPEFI
Numbers without * were called inactive; u = inconclusive; x = no result given; [ ] = another dose, or the depositor's remark. Unless noted, the call rests on the fitted dose curve; in most records, active means well fitted curve in the direction sought with a large enough effect; inconclusive means small, poorly fitted or top-dose-only effect, or another doubt; inactive means no such curve, though single readings can be large; an effect the other way counts as inactive or inconclusive.

SMILES	IMPase Li inh	HTT cytoprotect	PNC assembly inh	HTT aggregate	IMPase inh	NPSR antag
CC(=O)c1ccc(NC(=O)CC23CC4CC(C2)CC(n2nnc(C)n2)(C4)C3)cc1	18%	-47%	x	-4%	x	-9%
CCOC(=O)c1c(C)[nH]c(=S)c(C#N)c1-c1ccc(Cl)cc1	-3%	-32%[10 µM]	-108*	24%	x	-7%
Cc1nnc(N2C(=O)C(O)=C(C(=O)c3ccco3)C2c2ccc(C(C)(C)C)cc2)s1 (stereo not drawn)	u	36%[10 µM]	-109*	1%	-9	-41%
C=C(C)COc1ccc(-c2[nH]ncc2Oc2ccccc2OCC)c(O)c1	14%[38.3 µM]	-3%	-117*	u	12	u
COc1ccc(NC(=O)CN(Cc2ccccc2)S(=O)(=O)c2ccc(C)cc2)cc1Cl	x	x	x	x	5	x
O=C1NCN(c2ccccc2)C12CCN(CCCC(c1ccc(F)cc1)c1ccc(F)cc1)CC2	20%	u	x	14µM*	4[20.6 µM]	13µM*
COc1ccc(NS(=O)(=O)c2ccc(N/N=C/c3ccc(N4CCOCC4)cc3)c([N+](=O)[O-])c2)cc1	-7%	x	23	2µM*	x	3%
CC1CCc2c(sc3nc(CSc4n[nH]c(N)n4)[nH]c(=O)c23)C1 (stereo not drawn)	1%	x	-95*	2%	x	-4%
CCOC(=O)c1cnc(-n2nc(C)cc2C)nc1NC1CCCC1	x	-20%[10 µM]	x	21%[9.22 µM]	x	1.3µM*
O=C(O)c1ccc(N2C(=O)/C(=C/c3ccc(-c4ccc([N+](=O)[O-])cc4)o3)C=C2c2ccccc2)cc1	12%	x	x	17%	x	10µM*
CN1CC[C@@]2(CCCN(C(=O)c3cccn3C)C2)C1	-5%	-36%	x	x	x	x
COc1ccc2c(c1)c1ccc3c(c1n2C)C(=O)C=CC3=O	x	-16%[10 µM]	x	-20%[9.22 µM]	x	u
COc1cc(O)c(C(=O)/C=C/c2ccc(OC)c(O)c2)c(OC)c1	36%	-97%	x	x	x	x
CCC/C(O)=C1\C(=O)CCCC1=NCCc1c(C)[nH]c2ccc(OC)cc12	15%	-9%	x	2%	x	-21%
CCC(Oc1ccccc1)C(=O)N1CCN(C(=O)C(CC)Oc2ccccc2)CC1 (stereo not drawn)	7%[38.3 µM]	-8%	49	6%	-1	-13%[46.1 µM]
COc1ccc(OCC(=O)NNC(=O)c2cccc(O)c2)cc1	-3%	8%	x	-4%	x	23%
CCOc1ccc(S(=O)(=O)NCc2ccccn2)cc1	20%[38.3 µM]	10%	-111*	1%	-5	12%[46.1 µM]
COc1cc(C(=O)Oc2ccccc2/C=N/NC(=O)c2ccc(Cl)cc2Cl)cc(OC)c1OC	43%[38.3 µM]	-58%[10 µM]	u	6.3µM*	-3[1.84 µM]	-21%[46.1 µM]
Cc1nn(Cc2c(F)c(F)c(F)c(F)c2F)c(C)c1NC(=O)c1cccc(COc2ccc(Cl)cc2)c1	14%[38.3 µM]	2%	-28	-1%	21	-29%[46.1 µM]
Cc1nc(SCC(=O)NCCc2ccccc2)c2oc3ccccc3c2n1	6.3µM*	-19%	-100*	-1%	0	u
O=C(O)CCc1ccc(-c2ccc(Br)cc2)o1	8.9µM*	-35%	u	17%	u	u
COc1ccc(N2C(=O)C(Cl)=C(Nc3ccccc3O)C2=O)cc1	-11%[38.3 µM]	u	u	u	15	-17%[46.1 µM]
COc1ccc(NC(=O)c2ccc(NCCN3C(=O)CCC3=O)c([N+](=O)[O-])c2)cc1	7%	-20%	x	5%	x	-21%
CN(Cc1ccco1)c1ncnc2ccc(-c3cccc(C#N)c3)cc12	16%	-3%	x	x	x	x
O=C(CCl)N(c1ccccc1)c1c[nH]c2ccccc12	x	-14%	-6	-13%	2	-29%[46.1 µM]
SMILES	IMPase Li inh	HTT cytoprotect	PNC assembly inh	HTT aggregate	IMPase inh	NPSR antag
O=c1cc(C(F)(F)F)[nH]c2ccc(OC(F)(F)F)cc12	x	-28%[10 µM]	x	-5%[9.22 µM]	x	3%[7.67 µM]
Fc1ccc(Nc2ncnc3sc4c(c23)CCC4)cc1F	20%	-18%[10 µM]	u	10µM*	10	-5%[46.1 µM]
Oc1ccc(/C=N/N2CCN(C3c4ccccc4-c4ccccc43)CC2)cc1O	x	-60%[10 µM]	x	-7%[9.22 µM]	x	10µM*
Nc1nc2c(ncn2C2OC(COC(=O)c3ccccc3)C(OC(=O)c3ccccc3)C2OC(=O)c2ccccc2)c(=O)[nH]1 (stereo not drawn)	0%	x	x	x	x	x
CCCCNC(=O)N1CCc2ccccc2C1	0%	x	-114*	14%	x	4%
O=C(c1cc(C(F)(F)F)cc(C(F)(F)F)c1)N1CCC2(CCCN(c3ccncc3)C2)CC1	20%	-47%	x	x	x	x
Cc1ccc(S(=O)(=O)CC(=O)N2CCOCC2)cc1	0%	-12%[10 µM]	x	-9%[9.22 µM]	x	-11%
CCN(CC)CCn1c(-c2ccccc2)nc2c(NCc3ccccc3)nc(C)nc21	8%	-23%	x	x	x	x
NCCNS(=O)(=O)c1cccc2cnccc12	1%	-2%	x	x	1	-14%[46.1 µM]
Oc1ccc(CN2CCc3ccccc3C2)c2cccnc12	10%[38.3 µM]	-91%	-6	u	-4	4µM*
CCOC(=O)c1ccc([N+](=O)[O-])cc1NC(C)=O	3%	8%[10 µM]	-92*	-6%	x	17%
Cc1ccc2nc(-c3cccnc3)cc(C(=O)N3CCN(c4ccc([N+](=O)[O-])cc4)CC3)c2c1	8%	-9%[10 µM]	x	-6%	x	5µM*
O=C(c1cnccn1)N1CCC2(CCCN(c3ccncc3)C2)CC1	19%	23%	x	x	x	x
Cc1cccc(NC(=S)N(CCCN2CCOCC2)Cc2cn(C)c3ccccc23)c1	6%	-39%[10 µM]	u	8.9µM*	4	-5%
CC1CCc2nc(N)c(C#N)c(-c3cccnc3)c2C1 (stereo not drawn)	6%	17%[10 µM]	-21	2µM*	-4	0%[46.1 µM]
O=c1c(-c2ccccc2)c1-c1ccccc1	x	11µM*	x	14µM*	x	-36%
O=C(Nc1ccc2ccccc2c1)[C@H]1C[C@@H]1[C@H](NP(=O)(c1ccccc1)c1ccccc1)c1ccccc1	-13%	-4%	x	x	x	x
CCOc1ccc(CCNC(=O)C2CCN(S(=O)(=O)N3CCCCC3)CC2)cc1OCC	-1%	x	84	-20%	x	-8%
CCc1nc2sc3ccccc3c(=O)c2c(=O)n1Cc1ccco1	2%	-9%[10 µM]	-28	6%	8[0.0738 µM]	-22%[46.1 µM]
Cc1ccc(Cn2cc(SCC(=O)Nc3nccs3)c3ccccc32)cc1	37%[38.3 µM]	-37%[10 µM]	u	8%	15	10µM*
CC(=O)c1c(C)cc(C)c(CSc2nc(C)cc(=O)[nH]2)c1C	6%[38.3 µM]	-9%[10 µM]	-112*	7%	-5	-13%[46.1 µM]
C=C(C)C1CC=C(C)CC1 (stereo not drawn)	x	-20%	x	7%	x	x
CN(C)c1ccnc(NCc2ccccc2)c1C#N	1%[38.3 µM]	-18%	u	-14%	-14	1%[46.1 µM]
CC1(NC(=O)COc2ccccc2-c2ccccc2)CCS(=O)(=O)C1 (stereo not drawn)	29%[38.3 µM]	16%	-96*	7%	3	0%[46.1 µM]
COC(=O)[C@H](COC(C)(C)C)NC(=O)O[C@@H]1C(=O)c2cc(Br)ccc2O[C@H]1c1ccc2c(c1)OCO2	18%	20%	x	x	x	x
CCOC(=O)[C@@H](N)CS	x	25%	x	10%	x	x
